9 molecules from PubChem BioAssay (NCI) can be followed below.

Assay [1] is described as follows: NCI Yeast Anticancer Drug Screen. Data for the rad50 strain (AID 155).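 Note: 0% = growth of vehicle-only cultures of the same strain.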 The conditions noted are these: S. cerevisiae rad50 strain growth inhibition, stronger effect = higher value. Put shortly:
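A DNA repair-deficient yeast mutant serves as the test organism; compound-induced growth inhibition is calculated against vehicle-treated cells.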

Assay [2] in a line: NCI Yeast Anticancer Drug Screen. Data for the mec2-1 strain (AID 157). The conditions noted are these: S. cerevisiae mec2-1 strain, stronger effect = higher value. Put shortly: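 Strain: mec2-1 (DNA repair/cell cycle alteration). Compound exposure, then growth measured; inhibition expressed relative to vehicle.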
Assay [3] can be described thus: NCI Yeast Anticancer Drug Screen. Data for the sgs1 mgt1 strain (AID 161).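 Note: 0% = growth of cultures given vehicle only.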 Conditions: S. cerevisiae sgs1 mgt1 strain, stronger effect = higher value. Put shortly: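 Genetically altered yeast, compound exposure, growth inhibition relative to vehicle.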
Assay [4] is described as follows: NCI Yeast Anticancer Drug Screen. Data for the cln2 rad14 strain (AID 165).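 Note: 0% = growth equal to vehicle treated cultures.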 Conditions: S. cerevisiae cln2 rad14 strain, stronger effect = higher value. Put shortly: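 Compounds are applied to the cln2 rad14 yeast strain, and growth is then compared with that of vehicle-treated cultures to give inhibition.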
Assay [5] in a line: NCI Yeast Anticancer Drug Screen. Data for the bub3 strain (AID 167). The conditions noted are these: S. cerevisiae bub3 mutant strain, stronger effect = higher value. Put shortly:
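Inhibition values come from growth of compound-treated mutant yeast normalised to vehicle-treated controls.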

Assay [6] in a line: NCI Yeast Anticancer Drug Screen. Data for the mlh1 rad18 strain (AID 175). Conditions: S. cerevisiae mlh1 rad18 strain growth inhibition, stronger effect = higher value. Put shortly:
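Read-out is yeast growth inhibition, calculated against vehicle-only controls. The compound was applied to a strain engineered with DNA damage repair alterations.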

[7] abbreviates: at 5.0 µM (retest, dose inferred, filed as 0.5).
Setting [8] is: at 50.0 µM (retest, dose inferred, filed as 5.0).

Compounds without any hit were thinned out: in the full panel of roughly 79,000, 15% have a hit. Values without a mark were called inactive. Active and inactive are the calls of the source. Cut-off read from the data, not from the text of the source: active = growth inhibition above about 70%; inactive = the rest. Where a SMILES comes first, the peptide text is derived from it. [ ]: non-standard residue; d: D form. The star is where a group is joined. Phe(2-OMe) = COc1ccccc1C[CH](N)C(=O)O; Cbz = O=C(OCc1ccccc1)*; OBn = c1ccc(CO*)cc1

Consider `O=C(Nc1ccccc1)c1cccc2ccccc12`, for which the growth inhibition was 2% in assay [1] (setting [7]); -8% in assay [1] (setting [8]); 67.7% in assay [1] (at 50.0 µM); 4% in assay [2] (setting [7]); -1% in assay [2] (setting [8]); 48% in assay [2] (at 50.0 µM). For the same molecule, the growth inhibition in assay [3] (setting [7]) is 6%; in assay [3] (setting [8]), -4%; in assay [3] (at 50.0 µM), 55.1%; in assay [4] (setting [7]) it was 1%; in assay [4] (setting [8]), -6%; in assay [4] (at 50.0 µM), 24.1%. The growth inhibition in assay [5] (setting [7]) is -18%; in assay [5] (setting [8]), 0%; in assay [5] (at 50.0 µM), 51%; in assay [6] (setting [7]), -15%; in assay [6] (setting [8]), 7%; in assay [6] (at 50.0 µM), 70.8% (active).
With `COC1C(=[N+]=[N-])C(=O)NC(=O)N1C1OC(COC(c2ccccc2)(c2ccccc2)c2ccccc2)C(O)C1O` (configuration not stated), the growth inhibition was 63% in assay [1] (setting [7]); 63% in assay [1] (setting [8]); 69.5% in assay [1] (at 50.0 µM); 10% in assay [2] (setting [7]); 10% in assay [2] (setting [8]); 80.7% (active) in assay [2] (at 50.0 µM). For the same molecule, the growth inhibition in assay [3] (setting [7]) is 18%; in assay [3] (setting [8]) it was 18%; in assay [3] (at 50.0 µM), 66.8%; in assay [4] (setting [7]), 14%; in assay [4] (setting [8]) it was 14%; in assay [4] (at 50.0 µM), 77.2% (active). Further, the growth inhibition in assay [5] (setting [7]) is 13%; in assay [5] (setting [8]), 13%; in assay [5] (at 50.0 µM) it was 60.2%; in assay [6] (setting [7]), 15%; in assay [6] (setting [8]), 15%; in assay [6] (at 50.0 µM) it was 66.6%.
Consider `COC(=O)C1(C)CCCC2(C)C3CC(=O)C(C(C)C)=CC3(O)CCC12` (configuration not stated), for which the growth inhibition in assay [1] (setting [7]) was 7%; in assay [1] (setting [8]), 8%; in assay [1] (at 50.0 µM), 10.7%; in assay [2] (setting [7]), -1%; in assay [2] (setting [8]), -3%; in assay [2] (at 50.0 µM) it was -3.25%. Besides, the growth inhibition is 4% in assay [3] (setting [7]); -15% in assay [3] (setting [8]); 3.1% in assay [3] (at 50.0 µM); -75% in assay [4] (setting [7]); -27% in assay [4] (setting [8]); 13.7% in assay [4] (at 50.0 µM). In addition, the growth inhibition in assay [5] (setting [7]) is 5%; in assay [5] (setting [8]) it was 2%; in assay [5] (at 50.0 µM), 0.8%; in assay [6] (setting [7]), 15%; in assay [6] (setting [8]), 19%; in assay [6] (at 50.0 µM) it was -5.95%.
`CCCCN(CCCC)CCCC(O)c1c2ccc(Cl)cc2nc2ccc(OC)cc12` (configuration not stated): the growth inhibition is 1% in assay [1] (setting [7]); 24% in assay [1] (setting [8]); 18.1% in assay [1] (at 50.0 µM); -1% in assay [2] (setting [7]); 5% in assay [2] (setting [8]); 30% in assay [2] (at 50.0 µM). In addition, the growth inhibition in assay [3] (setting [7]) is 26%; in assay [3] (setting [8]), 11%; in assay [3] (at 50.0 µM) it was 18.9%; in assay [4] (setting [7]) it was -3%; in assay [4] (setting [8]) it was 0%; in assay [4] (at 50.0 µM), 25.6%. For the same molecule, the growth inhibition in assay [5] (setting [7]) was 3%; in assay [5] (setting [8]), 10%; in assay [5] (at 50.0 µM) it was 47.8%; in assay [6] (setting [7]), 3%; in assay [6] (setting [8]) it was 23%; in assay [6] (at 50.0 µM), 70.7% (active).
As for `CN(C)c1ccc(/C=C(\NC(=O)c2ccccc2)c2nc3ccccc3s2)cc1`, the growth inhibition in assay [1] (setting [7]) is 35%; in assay [1] (setting [8]), 96% (active); in assay [1] (at 50.0 µM) it was 97.1% (active); in assay [2] (setting [7]), 20%; in assay [2] (setting [8]), 97% (active); in assay [2] (at 50.0 µM) it was 97.2% (active). The growth inhibition was 61% in assay [3] (setting [7]); 97% (active) in assay [3] (setting [8]); 98% (active) in assay [3] (at 50.0 µM); 17% in assay [4] (setting [7]); 95% (active) in assay [4] (setting [8]); 97.3% (active) in assay [4] (at 50.0 µM). In addition, the growth inhibition in assay [5] (setting [7]) is 37%; in assay [5] (setting [8]), 97% (active); in assay [5] (at 50.0 µM), 95% (active); in assay [6] (setting [7]), 27%; in assay [6] (setting [8]) it was 96% (active); in assay [6] (at 50.0 µM), 97% (active).
For `CCN(C(C)=O)c1ccc2c(c1)Cc1ccccc1-2`, the growth inhibition in assay [1] (setting [7]) was 3%; in assay [1] (setting [8]), 96% (active); in assay [1] (at 50.0 µM), 97.2% (active); in assay [2] (setting [7]), -3%; in assay [2] (setting [8]), 97% (active); in assay [2] (at 50.0 µM), 95.2% (active). The growth inhibition is 5% in assay [3] (setting [7]); 97% (active) in assay [3] (setting [8]); 96.8% (active) in assay [3] (at 50.0 µM); -2% in assay [4] (setting [7]); 96% (active) in assay [4] (setting [8]); 94.8% (active) in assay [4] (at 50.0 µM). Also, the growth inhibition in assay [5] (setting [7]) is 11%; in assay [5] (setting [8]), 96% (active); in assay [5] (at 50.0 µM), 97.4% (active); in assay [6] (setting [7]), -10%; in assay [6] (setting [8]), 97% (active); in assay [6] (at 50.0 µM), 96.8% (active).
For `c1ccc(N=Nc2ccc3ccccc3c2)cc1`, the growth inhibition in assay [1] (setting [7]) was 5%; in assay [1] (setting [8]), 9%; in assay [1] (at 50.0 µM), 16.1%; in assay [2] (setting [7]), 16%; in assay [2] (setting [8]) it was 10%; in assay [2] (at 50.0 µM), 11.8%. In addition, the growth inhibition in assay [3] (setting [7]) is 6%; in assay [3] (setting [8]), 6%; in assay [3] (at 50.0 µM), 3.65%; in assay [4] (setting [7]) it was 1%; in assay [4] (setting [8]), 4%; in assay [4] (at 50.0 µM), -5.6%. In addition, the growth inhibition in assay [5] (setting [7]) is 3%; in assay [5] (setting [8]), 17%; in assay [5] (at 50.0 µM), 83% (active); in assay [6] (setting [7]), 8%; in assay [6] (setting [8]), 10%; in assay [6] (at 50.0 µM) it was 21.8%.
For `COC(=O)C(Cc1ccccc1OC)NC(=O)C(CC(=O)OCc1ccccc1)NC(=O)OCc1ccccc1` (configuration not stated) (Cbz-Asp(OBn)-[Phe(2-OMe)]-OMe; configuration not given here), the growth inhibition in assay [1] (setting [7]) is -5%; in assay [1] (setting [8]), 84% (active); in assay [1] (at 50.0 µM), 51.5%; in assay [2] (setting [7]), 0%; in assay [2] (setting [8]), 37%; in assay [2] (at 50.0 µM), 58.2%. Besides, the growth inhibition in assay [3] (setting [7]) is 1%; in assay [3] (setting [8]) it was 92% (active); in assay [3] (at 50.0 µM), 65.2%; in assay [4] (setting [7]) it was 16%; in assay [4] (setting [8]) it was 86% (active); in assay [4] (at 50.0 µM), 80.5% (active). The growth inhibition in assay [5] (setting [7]) was -1%; in assay [5] (setting [8]), 84% (active); in assay [5] (at 50.0 µM), 87.8% (active); in assay [6] (setting [7]) it was 0%; in assay [6] (setting [8]), 84% (active); in assay [6] (at 50.0 µM), 54.8%.
As to `O=C(N/C(=C\c1ccc(Oc2ccc(Cl)c(Cl)c2)cc1)c1nc2ccccc2[nH]1)c1ccccc1`, the growth inhibition in assay [1] (setting [7]) is 29%; in assay [1] (setting [8]) it was 97% (active); in assay [1] (at 50.0 µM), 97.8% (active); in assay [2] (setting [7]), 10%; in assay [2] (setting [8]), 97% (active); in assay [2] (at 50.0 µM), 98.3% (active). Further, the growth inhibition was 10% in assay [3] (setting [7]); 97% (active) in assay [3] (setting [8]); 98% (active) in assay [3] (at 50.0 µM); 13% in assay [4] (setting [7]); 65% in assay [4] (setting [8]); 95.6% (active) in assay [4] (at 50.0 µM). For the same molecule, the growth inhibition is 15% in assay [5] (setting [7]); 95% (active) in assay [5] (setting [8]); 97.2% (active) in assay [5] (at 50.0 µM); 6% in assay [6] (setting [7]); 89% (active) in assay [6] (setting [8]); 98.2% (active) in assay [6] (at 50.0 µM).
